Screens: PubChem BioAssay, Buhrlage Lab, Dana-Farber Cancer Institute and Novartis Institutes for BioMedical Research (Cambridge, Mass)
Compounds with a hit are over-represented: about 13% of the library has one in this group of screens.
USP10 block: human USP10 deubiquitinase inhibition | Q14694 | purified USP10, Ub-rhodamine fluorescence, 60 min | inhibition, % at 20 µM | hit rate 1.1% among 47,000 | AID 1645856
USP30 inh: blocks human USP30 ubiquitin-rhodamine cleavage; inhibition, % at 25 µM; Q70CQ3; AID 1645860; purified USP30, Ub-rhodamine cleavage fluorescence; hit rate 5.3% among 47,000
USP17 block: blocks human USP17 ubiquitin-rhodamine cleavage; hit rate 6.5% among 47,000; A8MUK1; purified USP17, Ub-rhodamine cleavage fluorescence, 3 h; inhibition, % at 50 µM
USP8 inh: human USP8 deubiquitinase inhibition; AID 1645853; purified USP8, Ub-rhodamine cleavage fluorescence, 30 min; P40818; hit rate 4.2% among 47,000; inhibition, % at 20 µM
Target sequence (P40818 whole entry, looked up): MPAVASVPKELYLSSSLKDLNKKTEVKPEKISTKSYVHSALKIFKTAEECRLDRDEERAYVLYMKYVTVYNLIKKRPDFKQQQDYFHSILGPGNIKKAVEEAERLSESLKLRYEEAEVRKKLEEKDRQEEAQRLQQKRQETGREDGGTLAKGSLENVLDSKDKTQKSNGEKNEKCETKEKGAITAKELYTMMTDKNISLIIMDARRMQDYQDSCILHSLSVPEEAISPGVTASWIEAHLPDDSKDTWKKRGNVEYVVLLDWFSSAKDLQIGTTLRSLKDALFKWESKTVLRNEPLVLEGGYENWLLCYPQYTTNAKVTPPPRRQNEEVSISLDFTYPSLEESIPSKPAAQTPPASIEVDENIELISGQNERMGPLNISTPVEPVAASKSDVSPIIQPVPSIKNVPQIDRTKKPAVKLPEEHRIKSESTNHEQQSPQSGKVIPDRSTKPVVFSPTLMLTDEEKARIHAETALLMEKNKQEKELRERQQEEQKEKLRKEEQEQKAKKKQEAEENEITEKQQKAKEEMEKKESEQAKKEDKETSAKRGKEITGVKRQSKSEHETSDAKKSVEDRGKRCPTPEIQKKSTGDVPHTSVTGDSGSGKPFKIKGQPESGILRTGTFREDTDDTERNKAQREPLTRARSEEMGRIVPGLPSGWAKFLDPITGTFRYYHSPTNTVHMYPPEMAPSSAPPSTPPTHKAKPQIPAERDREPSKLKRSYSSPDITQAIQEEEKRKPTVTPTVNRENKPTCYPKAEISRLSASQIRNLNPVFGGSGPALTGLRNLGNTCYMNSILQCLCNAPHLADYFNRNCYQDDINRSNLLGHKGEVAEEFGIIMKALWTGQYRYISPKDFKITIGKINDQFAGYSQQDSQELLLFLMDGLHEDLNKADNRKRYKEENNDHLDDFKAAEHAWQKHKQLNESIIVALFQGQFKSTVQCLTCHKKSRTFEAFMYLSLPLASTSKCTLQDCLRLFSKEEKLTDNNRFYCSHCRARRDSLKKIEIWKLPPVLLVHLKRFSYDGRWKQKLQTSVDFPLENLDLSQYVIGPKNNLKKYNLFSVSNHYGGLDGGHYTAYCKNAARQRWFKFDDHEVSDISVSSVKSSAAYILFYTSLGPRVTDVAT
USP28 block: inhibitors of human USP28 deubiquitinase. AID 1645857. purified USP28, Ub-rhodamine cleavage fluorescence, 30 min. inhibition, % at 25 µM. hit rate 3% among 47,000. Q96RU2
The depositor's hits bear a star; . = not tested or not shown. No stated cut-off is given here; in the data, active means inhibition above about 30%; inactive means the rest.

SMILES	USP10 block	USP30 inh	USP17 block	USP8 inh	USP28 block
Cc1ccc(NC(=O)CCc2nc3c(C)nn(-c4ccccc4)c3n(C)c2=O)cc1C	14.1	7.4	26.9	1.4	4.8
Cc1cc(C)cc(NC(=O)c2cccc(-c3noc(C)n3)c2)c1	0.0	-2.4	-7.4	-5.7	-0.5
COc1ccc(CNC(=O)Cc2c(C)n[nH]c2C)c(OC)c1	-0.2	-3.2	-3.0	2.7	-5.7
O=C(OC1CSc2nc3ccccc3n2C1)c1ccc([N+](=O)[O-])o1 (stereo unspecified)	40.3*	-61.7	95.9*	63.8*	-2.0
CC(C)(C)c1ccc(Nc2nc(-c3cccnc3)nc3ccccc23)cc1	-9.1	-68.3	-13.0	18.9	-18.9
COc1c2c(cc3cc(O)c4c(=O)cc(C)oc4c13)CCC2=O	-2.6	-6.3	59.6*	-0.3	27.0
Cc1ccccc1OC(C)C(=O)NC1CCN(Cc2ccccc2)CC1 (stereo unspecified)	0.7	0.1	-1.6	-0.2	-2.9
COC1=C(C)C(C)(O)c2[nH]c3ccccc3c2C1=O (stereo unspecified)	-2.8	-3.6	41.6*	0.0	6.0
Cc1c(-c2nnc(-c3ccccn3)o2)nnn1-c1cccc(Cl)c1	-0.2	69.5*	11.4	0.8	94.2*
O=C(Cn1cc(C(=O)C2CC2)c2ccccc21)NCc1ccc2c(c1)OCO2	12.9	6.4	82.5*	69.4*	51.1*
Cc1noc(CCCC(=O)N2CCCC(N3CCNC3=O)C2)n1 (stereo unspecified)	-0.8	-1.1	-4.2	1.0	-12.5
Cc1ccc(C(=O)N2C[C@H](OCc3cccnc3)[C@H]3OCCC[C@H]32)o1	-2.8	-71.4	-52.0	-11.5	-24.0
CC(NC(=O)c1ccccc1)c1nc(-c2ccc(S(=O)(=O)N3CCCCC3)cc2)no1 (stereo unspecified)	0.4	0.1	21.3	5.3	3.8
COc1ccc(N(C)S(=O)(=O)c2ccc(Cl)c(C(=O)Nc3cccc(C(C)=O)c3)c2)cc1	-8.7	-41.8	-17.1	-0.4	28.2
CC(NS(=O)(=O)c1cccc(Cl)c1)C(=O)O (stereo unspecified)	2.2	30.3*	-0.4	-0.1	1.0
CC1(C)Cc2c(c(N3CCOCC3)nc3sc4c(NCCN5CCOCC5)ncnc4c23)CO1	-3.0	-13.2	-20.5	-71.2	-25.1
CC(OC(=O)c1cc(=O)[nH]c2ccccc12)C(=O)Nc1ccc(F)cc1Cl (stereo unspecified)	11.2	12.2	44.7*	18.2	18.9
O=C(Nc1nc(-c2ccccc2)ns1)c1ccc(F)cc1	3.9	3.2	0.0	-0.4	6.3
COCc1cccc(C(=O)Nc2ccc3c(c2)NC(=O)C(C)O3)c1 (stereo unspecified)	-1.2	14.2	1.9	-2.8	1.0
COc1ccc(-c2cc(C(=O)Nc3n[nH]c4nc(C)ccc34)[nH]n2)c(OC)c1	0.7	4.1	31.8*	55.6*	4.1
COc1ccc(-c2nn3c(c2C)NC(=O)CC3C(=O)Nc2ccc3c(c2)OCO3)cc1 (stereo unspecified)	9.7	38.2*	8.3	14.5	26.0
O=c1[nH]c2ccccc2cc1CN(Cc1ccco1)S(=O)(=O)c1ccc(F)cc1	15.8	50.7*	36.3*	9.6	34.2*
CCOc1nccnc1N1CCC(NS(=O)(=O)c2cccnc2)C1 (stereo unspecified)	-3.4	-6.9	2.9	-0.8	-1.1
O=C(c1cnn(-c2ccccc2)c1C1CC1)N1CCCCCC1	-3.2	-4.8	-16.3	-4.2	-15.6
COc1ccc(NC(=O)Cn2c(=O)n(CCC(=O)N3CCc4ccccc4C3)c(=O)c3ccccc32)cc1Cl	17.2	18.6	.	55.3*	10.5
SMILES	USP10 block	USP30 inh	USP17 block	USP8 inh	USP28 block
CN(Cc1ccc2c(c1)OCO2)C(=O)c1cccc(N2CCCC2=O)c1	3.9	4.4	8.2	4.7	-4.9
CCc1ccccc1NC(=O)c1c(O)c2cnn(C)c2[nH]c1=O	-0.3	-37.6	14.4	84.5*	-16.0
COc1ccc(-c2c[n+](Cc3ccc([N+](=O)[O-])cc3)c3n2CCC3)cc1	-1.2	18.7	-25.0	0.0	20.3
Cc1cc(NCC(=O)Nc2ccc(F)cc2)n2nc(-c3cccnc3)nc2n1	-8.2	-91.7	-3.3	-27.2	-24.0
COc1cccc2cc(-c3csc(N)n3)oc12	-0.4	-22.3	-10.4	-18.6	18.2
COc1ccc(NC(=O)CS(=O)(=O)c2[nH]c(-c3ccccc3)nc2-c2ccc(C)cc2)cc1	8.0	29.5	24.0	-26.1	1.7
COc1ccc(CCn2cnc3c4ccccc4n(C)c3c2=O)cc1OC	-2.9	10.1	2.9	13.1	67.2*
CCc1nc(SCc2nc(N)nc(Nc3ccccc3)n2)n[nH]1	2.2	13.7	16.7	76.2*	8.4
Cc1ccccc1C1CC(=O)Nc2c1c(C)nn2-c1ccc2nnc(C)n2n1 (stereo unspecified)	2.7	29.4	11.1	2.1	18.4
O=C(O)c1cccc(NC(=O)c2ccccc2NC(=O)c2ccc([N+](=O)[O-])cc2)c1	3.0	-12.0	-45.5	0.9	-20.8
Cc1sc2nc(CNc3ccc(Br)cc3)[nH]c(=O)c2c1-c1ccccc1	-7.1	-277.6	-62.9	-27.0	13.6
Cc1cc(C)c(NC(=O)Cc2c(C)nc3c(-c4ccccc4)c(C)nn3c2C)c(C)c1	11.0	34.7*	21.6	-59.1	17.7
O=C(Nc1ccc(N2CCCCC2)cc1)c1cccc(N2C(=O)CCS2(=O)=O)c1	2.9	-12.9	21.3	43.3*	0.6
Cc1ccc(N2CCCn3c2nc2c3c(=O)n(CCCc3ccccc3)c(=O)n2C)cc1	8.6	14.4	-0.5	-22.4	1.1
COc1cc(C2=NO[C@]3(C(=O)Nc4ccccc43)[C@H]2C(=O)c2ccc(C)cc2)ccc1OCC#N	8.9	16.8	43.3*	16.7	5.2
O=C(Nc1ccccc1F)C(=O)c1cn(CC(=O)N2CCCCC2)c2ccccc12	-0.1	-24.5	-10.7	-10.7	-19.4
O=C(Nc1ccc(CN2CCOCC2)cc1)c1cccc(Br)c1	-0.7	5.4	-4.2	-7.9	38.1*
O=S(=O)(c1cccc2cccnc12)N1CCN(c2ccc(F)cc2)CC1	4.7	30.4*	13.0	55.9*	8.3
Cc1c(-c2noc(-c3ccncc3)n2)nnn1-c1ccccc1	-0.9	31.2*	29.7	14.5	10.2
Cc1nc(-c2cccc(NC(=O)c3ccc4c(c3)OCO4)c2)no1	-6.8	-231.0	-48.0	-21.2	-39.5
COc1ccc(-c2nc(-c3cc4cc(OC)ccc4[nH]c3=O)no2)cc1	-1.9	-115.8	-6.6	34.6*	-30.7
CCn1ncc(CN(C)C(=O)Nc2ccc(Cl)cc2)c1C	-0.3	31.7*	16.0	17.4	9.0
Cc1ccccc1OCC(=O)Nc1ccc2c(c1)Sc1ncccc1C(=O)N2C	-11.3	-14.3	28.9	-26.0	15.7
Cc1ccc2c(c1)c(=O)cc(C(F)(F)F)n2C[C@H]1CCCN1C(=O)C1CC1	-3.9	41.5*	-1.6	0.2	14.1
